This is a sample that favours compounds with a hit; in the whole collection about 2.2% have one here.
TDP43 rescue: rescues yeast growth from TDP-43 toxicity; Potency, µM (highest dose often 46.1 µM), most hits filed as activators; 410,000 tested, 1.8% active; TDP-43 expressing yeast growth rescue, BacTiter-Glo, 24 h; also: nearly all actives have a fitted effect of over 50% in size
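Luminescence from BacTiter-Glo reports growth of TDP-43-expressing yeast after 24 hr at 30 deg C with compound. Cells were raffinose-pregrown to mid-log, then seeded in galactose medium at OD600=0.02.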
Mito fusion act: blocks mitochondrial division or promotes mitochondrial fusion; S. cerevisiae fusion-defective mutant growth rescue, CellTiterGlo 48 h; Potency, µM (highest dose often 46.1 µM), hits mostly activators; 320,000 tested, 0.23% active; AID 485298; also: nearly all actives have a fitted effect of over 45% in size
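Yeast fusion mutant, YPEG (non-fermentable carbon), compound, 48 h at 37C non-permissive; CellTiterGlo added, 10 min RT, luminescence read. Rescued growth = division inhibition.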
aSyn rescue: rescues yeast growth from alpha-synuclein toxicity. Yeast expressing alpha-synuclein, growth rescue, BacTiter-Glo, 24 h. Potency, µM (series often up to 46.1 µM), usual class: activators. AID 652106. 370,000 tested, 0.14% active; also: nearly all actives have a fitted effect of over 65% in size
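Readout is rescue of growth in alpha-synuclein-expressing yeast, so inhibitors of toxicity appear as activators. Growth after 24 hr at 30 deg C in galactose medium is quantified by luminescence.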
Abeta yeast res: restores growth of yeast expressing A-beta42 peptide | yeast expressing A-beta42, growth rescue, OD600, 48 h; response scale: 0% DMSO, 100% iron-clioquinol control | Potency, µM (top dose mostly 46.1 µM), actives largely listed as activators | 410,000 tested, 0.063% active; also: nearly all actives have a fitted effect of over 55% in size
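Yeast A-beta toxicity model in growth medium with pinned compounds, 48 h at 30 C; growth read as absorbance at 600 nm. Normalized to FeCl3/clioquinol equimolar mix (positive) and DMSO (negative).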
FUS suppressor: FUS proteinopathy suppression in yeast; S. cerevisiae FUS-expressing, growth rescue, OD600, 24 h; Potency, µM (titrated, usually from 76.6 µM), most hits filed as activators; 390,000 tested, 0.24% active; AID 1347120; also: nearly all actives have a fitted effect of over 55% in size
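FUS-expressing yeast, raffinose-pregrown, induced in 2% galactose minimal medium at OD 0.005; compounds in a dilution series, 24hr at 30C. Growth restoration read as absorbance at 600 nm. CP55940 positive control, DMSO negative.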
Hits are given with their value; . = inactive; ? = inconclusive; / = no result given; ! = not confirmed by another sample; [ ] = dose if it differs, or a comment. Calls follow the shape of the dose curve; as a rule, active = well fitted curve in the direction sought with a large enough effect; inconclusive = small, poorly fitted or top-dose-only effect, or another doubt; inactive = no such curve, though single readings can be large; an effect the other way counts as inactive or inconclusive.

SMILES	TDP43 rescue	Mito fusion act	aSyn rescue	Abeta yeast res	FUS suppressor
Nc1nc(N)nc(-c2ccc(Cl)c(Cl)c2)n1	22µM	.	.	.	.
Cc1ccc2oc(-c3cccc(NC(=O)COc4ccc(Cl)cc4C)c3C)nc2c1	/	/	.	/	/
O=C(Cc1ccc(F)cc1)NCCc1csc2nc(-c3ccc(Cl)cc3)nn12	.[9.22 µM]	/	/	.	.
O=C(O)C1CCN(C(=O)c2ccccc2N2C(=O)[C@@H]3Cc4c([nH]c5ccccc45)C(c4cccc(Cl)c4)N3C2=O)CC1 (stereo partly drawn)	.	.	.	.	13µM
Cc1nnc(SCC(=O)N2CCN(c3ccccc3)CC2)n1C1CC1	.	.	.	.	/
Cc1ccc(-n2nc3c(c2NC(=O)c2cc4ccccc4o2)CS(=O)(=O)C3)cc1	.	.	.	.	/
COc1ccc(S(=O)(=O)N(C)C[C@@H]2Oc3c(NC(=O)Nc4ccccc4)cccc3C(=O)N([C@@H](C)CO)C[C@H]2C)cc1	/	/	/	/	16µM
COc1ccccc1OCC(=O)NCc1nc(-c2ccc(Cl)cc2)no1	.	/	/	.	.
Cc1ccc(NC(=O)C2CCCN(c3cnccn3)C2)cc1Cl (stereo not drawn)	22.4µM	/	/	.	.
CCCCCCC(=O)N1C/C=C\C(c2ccc(OC)cc2)N(Cc2ccc(F)cc2)C(=O)C1 (stereo not drawn)	28.2µM	.	.	.	?
Cc1sc(-n2c(C)cc(/C=C3\SC(=S)NC3=O)c2C)c(C#N)c1C	.	.	.	.	16µM
CCN(CC)C(=O)CC[C@H]1CC[C@]2(CCCN(S(=O)(=O)c3ccccc3)C2)O1	/	/	/	/	.
COc1ccc(C2=C(c3ccccc3)OC(OC)c3cc(F)ccc32)cn1 (stereo not drawn)	15.8µM	/	?	?	.
O=C(CN1CCc2onc(-c3cccc(-n4cc(CO)nn4)c3)c2C1=O)N1CCOCC1	/	/	/	/	.
N/C(=N\OC(=O)/C=C/c1ccc(Br)cc1)c1ccccn1	18µM	.	.	.	.
Cc1ccc(-c2cc(-c3ccccc3)nc(N/N=C/c3cccnc3)n2)cc1	?	/	.	.	?
CCOC(=O)c1nc(N2CCN(C(=O)OCC)CC2)c2c3c(sc2n1)CCCC3	.	.	16µM	.	.
COC(=O)c1ccc(/C=N/OCC(=O)NCc2ccc(F)cc2)cc1	32µM	.	.	.	.
CC(C)c1ccc(C2CC(c3ccc(Br)cc3)=NN2C(N)=S)cc1 (stereo not drawn)	.	?	.	10µM	.
O=C(O)c1ccccc1Nc1cccc(OCc2ccc3ccccc3n2)c1	.	15µM!	.	.	.
NS(=O)(=O)c1ccc(CCNC(=O)C2CCN(S(=O)(=O)c3cnc[nH]3)CC2)cc1	.	.	.	.	25.1µM
CCOc1ccccc1CNS(=O)(=O)c1cc(-c2onc(C)c2C)ccc1OC	.	/	/	.	?
CCN(CC(=O)NC(C)(C)C)C(=O)COc1c(Cl)cc(Cl)c2ccc(C)nc12	28.2µM	.	.	?	.
COC(=O)c1ccc(N2C(=O)CC(N(C)Cc3ccccc3)C2=O)cc1 (stereo not drawn)	7.1µM	.	.	.	.
CC(C)CCn1c(CN2CCN(c3cccc(Cl)c3)CC2)nc2c1c(=O)n(C)c(=O)n2C	16µM	.	.	.	.
SMILES	TDP43 rescue	Mito fusion act	aSyn rescue	Abeta yeast res	FUS suppressor
Cc1cc(Nc2cccc(Cl)c2)nc2ccc(NC(=O)Cc3cccc(C(F)(F)F)c3)cc12	16µM	/	/	.	?
COc1cccc(-c2nc(N3CCCCC3C)c3ccccc3n2)c1O (stereo not drawn)	?	13µM	.	.	.
O=C(CCC(=O)N(CC(=O)NC1CCCCC1)c1ccc2c(c1)OCCO2)Nc1ccccn1	/	22µM	/	/	/
CCOC(=O)C1CCN(C(=O)c2ccc(C)c(NC(=O)c3nsc4ccccc34)c2)CC1	35µM	/	/	.	?
COc1cccc(-c2cc(NC=O)c3ncc(-c4ccc(OC)c(OC)c4)n3c2)c1	?	/	.	.	?
Oc1ccc(Cl)cc1N=Nc1ccccc1	.	.	.	.	.
CCOc1ccc(C2CC(=O)c3c([nH]c(C(=O)OCCOc4ccccc4)c3C)C2)cc1 (stereo not drawn)	.	/	/	.	.
CC(Oc1ccccc1)C(=O)Nc1nc(-c2ccccn2)cs1 (stereo not drawn)	?	?	22µM	?	.
CCOC(=O)CC1(NC(=O)c2cc(COc3c(F)cccc3F)on2)CCCCC1	.	.	.	.	.
C#CCOCCOCCOCCNc1nc(N2CCN(C(=O)CCCCCCCCCCNC(=O)[C@@H](CCSC)n3cc(CCO)nn3)CC2)nc(N2CCN(C(=O)CCCCCCCCCCNC(=O)[C@H]([C@@H](C)CC)n3cc(CCCCN=C(N)N)nn3)CC2)n1	.	.	.	.	8.91µM
O=C(NC(=S)Nc1ccccc1C(=O)O)c1cncc(Br)c1	.	.	.	.	.
